# About 1,700 (3.3%) of roughly 52,000 compounds were called active. The sample as a whole holds a higher share of actives than the screen did. A number with no mark means an inactive call. No stated cut-off is given here; in the data, active means survival mostly below about 52% (no sharp cut-off); inactive means mostly above about 56%.
# Test system: Wild type
# Test: S. aureus survival, RN4220 and DeltatarO strains – OD600, teichoic acid synthesis inhibitors, primary screen (AID 463173)
# Conditions: S. aureus RN4220 wild type/DeltatarO growth, OD600, 18 h, stronger effect = lower value, screened at 18.75 µg/mL (by protocol)
row,Compound,survival
1,CCOC(=O)c1cc(=O)n2[nH]c(-c3ccc(C)cc3)cc2n1,107%
2,Fc1ccc(-c2noc3ncnc(NCc4cccc(Cl)c4)c23)cc1,55%
3,CCOc1ccccc1N1CC(c2nc3ccccc3n2CCCOc2ccccc2)CC1=O (stereo not given),58%
4,CCCn1cnc2cc(NCc3ccc(OC)cc3OC)ccc21,63%
5,CCOc1ccccc1NC(=O)c1cc2ccc3cccnc3c2[nH]1,10% (active)
6,Cc1ccc(OCC(=O)Nc2cccc(OCc3cc(=O)n4cccc(C)c4n3)c2)cc1C,124%
7,CC(C)Cn1c(=O)c2ccccc2n2c(CCC(=O)N3CCN(c4ccccc4)CC3)nnc12,127%
8,COc1ccc(Cl)cc1NC(=O)Cn1c(=O)n(Cc2ccco2)c(=O)c2ccc(C(=O)NC3CCCC3)cc21,87%
9,O=C(CCCSc1nc(-c2ccco2)cc(C(F)(F)F)n1)NCC1CCCO1 (stereo not given),108%
10,COc1ccc(-c2cc(C(F)(F)F)nc(SCC(=O)N(C)Cc3ccccc3)n2)cc1,-1% (active)
11,Cc1ccc(NC(=O)Cn2cc(S(=O)(=O)N3CCCC3)c(S(=O)(=O)N3CCCC3)c2)cc1F,126%
12,CCn1nnc2cc(C(=O)Nc3cccc(Cl)c3)ccc21,87%
13,CCC1CCCCN1CCCNC(=O)CN1C(=O)c2cccnc2Oc2ccc(Cl)cc21 (stereo not given),65%
14,O=C(CCn1cnc2onc(-c3ccc(F)cc3)c2c1=O)N1CCN(c2ccccc2)CC1,75%
15,CCOc1ccc2nc(Cl)c(CN(Cc3ccco3)C(=O)N(C)C)cc2c1,109%
16,O=C(CN(c1ccc(Cl)c(C(F)(F)F)c1)S(=O)(=O)c1ccccc1)Nc1cccnc1,64%
17,O=C(c1cccs1)N1CCCc2ccccc21,124%
18,CCc1ccccc1N1CC(c2nc3ccccc3n2Cc2cccc(C)c2)CC1=O (stereo not given),66%
19,CCCCC1CCC(CCCC(C)CCC(=O)O)CC1 (stereo not given),-5% (active)
20,COc1ccc(CNC(=O)CSc2c3c(nc4ccc(Cl)cc24)CCCC3)cc1,76%
21,Cc1ccc2[nH]c3c(=O)n(CC(=O)N(C)Cc4ccccc4)ncc3c2c1,-3% (active)
22,C=CCn1cc(F)c(=O)n(CC=C)c1=O,109%
23,CCn1c2ccccc2c2cc(NC(=O)COc3cccc(C)c3)ccc21,34%

row,Compound,survival
1,S=c1nc[nH]c2c1oc1ccccc12,96%
2,NS(=O)(=O)c1ccc(CCNC(=O)c2ccc3nc(Cc4ccccc4)oc3c2)cc1,81%
3,Cc1nc2ccccc2c(=O)n1/N=C1\C(=O)N(C)c2ccccc21,108%
4,CCNS(=O)(=O)c1ccc(S(=O)(=O)N(Cc2ccccn2)C2CCCCC2)cc1,107%
5,Cc1oc(-c2ccccc2)nc1CSc1nnc(C)n2c1cc1sccc12,83%
6,COc1cccc(CNC(=O)c2ccc3c(c2)N(Cc2ccc(F)cc2Cl)C(=O)c2ccccc2S3)c1,19%
7,COc1ccc2c(c1)Cc1sc(NC(=O)c3cccc(F)c3)nc1-2,69%
8,COc1ccc(OCc2nc(-c3ccc(OC)c(OC)c3)no2)cc1,70%
9,COc1ccc(N(Cc2cccs2)C(=O)COc2cccc(C)c2C)cc1,12% (active)
10,CCc1cccc(NC(c2ccccc2)c2nnc(-c3ccccc3F)o2)c1 (stereo not given),1% (active)
11,CCn1c(=O)cc(OCC(=O)N(C)c2cc(Cl)ccc2C)c2ccccc21,62%
12,CC(=O)c1ccc(N2CCN(S(=O)(=O)c3ccc(-c4cc(C)no4)s3)CC2)cc1,-6% (active)
13,COc1cccc(NC(=O)c2c(C)nn(-c3cccc(C)c3)c2-n2cccc2)c1,0% (active)
14,O=C(C1CCN(S(=O)(=O)c2cccs2)CC1)N1CCN(c2ccccc2F)CC1,142%
15,CCN(CC)CCn1c(-c2ccccc2)csc1=Nc1ccccc1,45%
16,c1ccc(CNc2nnnn2-c2ccccc2)cc1,106%
17,CN(C)c1ccc(C(CNS(=O)(=O)c2ccc(F)cc2)N2CCOCC2)cc1 (stereo not given),83%
18,CN(C)c1ccc(C(=O)Nc2c(C(=O)NC(C)(C)C)oc3ccccc23)cc1,65%
19,COc1ccc(CNC(=O)c2cccc(N3CCCS3(=O)=O)c2)cc1OC,63%
20,CCC(C)NC(=O)c1sc2nc(C)c(C(=O)Nc3ccc(Cl)cc3)c(-c3ccc(Br)cc3)c2c1N (stereo not given),106%
21,Cc1ccc2oc(=O)n(CCNC(=O)Nc3ccc(Cl)cc3)c2c1,79%
22,Cc1ccc(C)c(N2CCN(S(=O)(=O)c3ccc4oc(=O)c5ncn(C)c5c4c3)CC2)c1,81%
23,COCCn1c(SCC(=O)c2c[nH]c3ccccc23)nc2cc(C(=O)NCC(C)C)ccc2c1=O,73%

row,Compound,survival
1,COc1ccc(CCNc2ncnc3c2cnn3-c2ccc(C)cc2)cc1,71%
2,Cc1c(Cl)cccc1-n1c(SCC(=O)NCc2ccccc2)nc2n[nH]c(C)c2c1=N,134%
3,Cc1ccc(NCc2nc3ccccc3n2CCOc2ccccc2C)cc1,-20% (active)
4,CCOC(=O)c1cc(-c2ccccc2)n(-c2cccc(C(=O)Nc3cccc(SC)c3)c2)c1C,0% (active)
5,COc1ccc(CNC(=O)Cn2nc(N3CCN(c4ccccc4)CC3)ccc2=O)c(OC)c1,-4% (active)
6,CN(C1CCCCC1)S(=O)(=O)Cc1ccccc1,94%
7,COc1ccc(CNC(=O)CCC2N=C3c4ccccc4N=C(SCc4ccccc4F)N3C2=O)cc1 (stereo not given),10% (active)
8,CCCCN(CCCC)CC(O)Cn1cc(/C=C/C(=O)c2ccccc2)c2ccccc21 (stereo not given),18% (active)
9,COc1ccc(Nc2ncnc3c2nc2n3CCCC2)cc1Cl,59%
10,Cc1ccc(C(=O)Nc2ccc3c(c2)N(C)C(=O)c2ccccc2S3)cc1,99%
11,COc1ccc(Nc2cc(C(=O)NCc3ccccc3OC)c3ccccc3n2)cc1,-6% (active)
12,CCCN(C(=O)c1sc2nc3n(c(=O)c2c1C)CCCC3)c1ccccc1C,80%
13,COc1cccc(C2C(C(=O)Nc3ccc(Cl)cc3)=C(C)Nc3c(C(=O)Nc4ccccc4)cnn32)c1OC (stereo not given),93%
14,Cc1cccc(C(=O)Nc2ccccc2-c2nc(-c3ccccc3)no2)c1,86%
15,Cc1cc(C)c(S(=O)(=O)N2CCN(Cc3nc4ccc(C)cc4o3)CC2)c(C)c1,73%
16,COc1ccc(-n2c(-c3ccc(C)cc3)cc3c2CC(C)(C)CC3=O)c(OC)c1,96%
17,Cc1ccc(Cn2c(CNS(=O)(=O)c3ccc(F)c(Cl)c3)nc3cccnc32)cc1,134%
18,O=C(Nc1cccc(Cl)c1)C(Cc1ccccc1)n1cccc1 (stereo not given),8% (active)
19,Cc1ccc(C(=O)c2c(N)c(C(=O)Nc3ccccc3Cl)c3ccccn23)cc1,96%
20,CC(C)c1ccc(NC(=O)CN2C(=O)C3(SCC(=O)N3c3ccc(F)cc3)c3ccccc32)cc1 (stereo not given),58%
21,Cc1cccc(NC(=O)N2CCC(CN3CCc4ccccc4C3)CC2)c1C,-4% (active)
22,Cc1ccc(F)cc1NC(=O)Cn1c(C)cc(C)c(C#N)c1=O,131%
23,Cc1oc(-c2cccc(Cl)c2)nc1CN1CCCC(C(=O)NCc2ccc(F)cc2)C1 (stereo not given),64%

row,Compound,survival
1,Cc1ccc(CSc2oc(-c3cccs3)nc2S(=O)(=O)c2ccc(C)cc2)cc1,128%
2,O=C(Cn1ncn2nc(-c3cccs3)cc2c1=O)NCc1ccccc1Cl,94%
3,O=c1c(NCCc2ccc(Cl)cc2)nccn1-c1ccccc1,14% (active)
4,Cc1ccc2[nH]c(=O)c3cc(C(=O)N(C)c4ccc(Br)cc4)sc3c2c1,81%
5,CCOC(=O)c1c(Oc2ccc(C(=O)OC)cc2)nnc(-c2ccccc2)c1-c1ccccc1,87%
6,CCSc1nc2ccccc2c(OCc2ccccc2Cl)c1C(=O)OC,75%
7,CN(C)CC(O)C1CCOC(C)(C)C1 (stereo not given),111%
8,Clc1cccc(N2CCN(c3nc4ccccc4n4cnnc34)CC2)c1,70%
9,COc1cc(OC)cc(C(=O)N2CCN(C(=O)COc3ccccc3)CC2)c1,64%
10,CCc1nn2c(=O)c(S(=O)(=O)Nc3ccc(C)cc3C)c(C)nc2s1,75%
11,Cc1ccccc1Nc1c(-c2ccncc2)nc2ccc(Cl)cn12,128%
12,CCOC(=O)c1c(C)[nH]c(C)c1S(=O)(=O)N1CCC(C(=O)NCc2cccc(C)c2)CC1,76%
13,CCCN1CCN(CCCNC(=O)c2cc3c(=O)n(CC)c4ccccc4c3s2)CC1,85%
14,CC1(C)O[C@H]2[C@@H](O1)[C@@H](C(=O)Nc1ccc(F)c(F)c1)O[C@@H]1OC(C)(C)O[C@@H]12,106%
15,CCc1ccc(N2C(=O)C3C4CCCC4=C4CCCC4C3C2=O)cc1 (stereo not given),116%
16,CCOC(=O)N1c2ccccc2Sc2ccccc21,95%
17,Cc1noc(-c2ccc(-c3noc(-c4ccccc4)n3)cc2)n1,-6% (active)
18,N#Cc1nc(COc2ccccc2Cl)oc1NCCc1ccccc1,25%
19,COc1cccc2sc(N(Cc3cccnc3)C(=O)Cc3ccccc3)nc12,89%
20,O=C(NCCc1ccccc1)c1ccc2c(c1)N(Cc1ccc(F)cc1Cl)C(=O)CS2,67%
21,Cc1ccc(Cl)cc1NC(=O)c1ccc(-c2nc(CSc3ccccc3)c(C)o2)cc1,55%
